Hits are enriched below; roughly 1.6% of the tested compounds scored in any of these assays.
gsp agonist = agonists of gsp mutant (McCune-Albright syndrome) | actives 0.13% (n = 340,000) | Potency, µM (titrated, usually from 76.9 µM), for the others: top-dose activation (cAMP increase), hits mostly activators | gsp mutant cells, cAMP HTRF, 30 min; active = well fitted activation curve with a large enough effect; inconclusive = small, poorly fitted or top-dose-only effect, or another doubt; inactive = no such curve, though single readings can be large or run the other way; cell line not stated here;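 note: phosphodiesterase inhibitor Ro 20-1724 added with compounds to block cAMP breakdown; potency is the fitted concentration of half-maximal effect; nearly all actives have a fitted effect of over 60% in size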
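Cells in DMEM/10% FBS with G418 were pretreated with compounds in DMSO plus […] (300 uM stock) for 30 min at 37C. cAMP was measured by HTRF (cAMP-d2 plus anti-cAMP antibody-K) after 30 min at room temperature.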
KCNH2 3.1 inh = inhibitors of human KCNH2 3.1 potassium channel isoform. AID 720553. actives 0.95% (n = 340,000). activity change, % (tested at about 1.8 µM). U2OS KCNH2 3.1, thallium flux FluxOr; hits give low values;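 active = maximum activity change below -70%; inconclusive = maximum activity change from -70% to -50%; inactive = maximum activity change above -50%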;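 note: thallium influx rate constant from kinetic fluorescence after stimulation buffer; % is set by controls: 0 for no effect and ±100 for the full control effect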
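We transduce U2OS cells with the mutant 3.1 virus, culture them overnight, load FluxOr with Red40 quencher for 45 min, then add stimulation buffer and read kinetically for 2 min to derive a normalized rate constant.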
KCNH2 WT inh = inhibitors of human wildtype KCNH2 potassium channel; Q12809; U2OS, BacMam KCNH2, thallium flux FluxOr; hits give low values; activity change, % at 1.84 µM; actives 0.37% (n = 340,000);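 active = maximum activity change below -70%; inconclusive = maximum activity change between -70% and -50%; inactive = maximum activity change above -50%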; note: % is set by controls: 0 for no effect and ±100 for the full control effect
Target sequence (Q12809 whole entry, looked up): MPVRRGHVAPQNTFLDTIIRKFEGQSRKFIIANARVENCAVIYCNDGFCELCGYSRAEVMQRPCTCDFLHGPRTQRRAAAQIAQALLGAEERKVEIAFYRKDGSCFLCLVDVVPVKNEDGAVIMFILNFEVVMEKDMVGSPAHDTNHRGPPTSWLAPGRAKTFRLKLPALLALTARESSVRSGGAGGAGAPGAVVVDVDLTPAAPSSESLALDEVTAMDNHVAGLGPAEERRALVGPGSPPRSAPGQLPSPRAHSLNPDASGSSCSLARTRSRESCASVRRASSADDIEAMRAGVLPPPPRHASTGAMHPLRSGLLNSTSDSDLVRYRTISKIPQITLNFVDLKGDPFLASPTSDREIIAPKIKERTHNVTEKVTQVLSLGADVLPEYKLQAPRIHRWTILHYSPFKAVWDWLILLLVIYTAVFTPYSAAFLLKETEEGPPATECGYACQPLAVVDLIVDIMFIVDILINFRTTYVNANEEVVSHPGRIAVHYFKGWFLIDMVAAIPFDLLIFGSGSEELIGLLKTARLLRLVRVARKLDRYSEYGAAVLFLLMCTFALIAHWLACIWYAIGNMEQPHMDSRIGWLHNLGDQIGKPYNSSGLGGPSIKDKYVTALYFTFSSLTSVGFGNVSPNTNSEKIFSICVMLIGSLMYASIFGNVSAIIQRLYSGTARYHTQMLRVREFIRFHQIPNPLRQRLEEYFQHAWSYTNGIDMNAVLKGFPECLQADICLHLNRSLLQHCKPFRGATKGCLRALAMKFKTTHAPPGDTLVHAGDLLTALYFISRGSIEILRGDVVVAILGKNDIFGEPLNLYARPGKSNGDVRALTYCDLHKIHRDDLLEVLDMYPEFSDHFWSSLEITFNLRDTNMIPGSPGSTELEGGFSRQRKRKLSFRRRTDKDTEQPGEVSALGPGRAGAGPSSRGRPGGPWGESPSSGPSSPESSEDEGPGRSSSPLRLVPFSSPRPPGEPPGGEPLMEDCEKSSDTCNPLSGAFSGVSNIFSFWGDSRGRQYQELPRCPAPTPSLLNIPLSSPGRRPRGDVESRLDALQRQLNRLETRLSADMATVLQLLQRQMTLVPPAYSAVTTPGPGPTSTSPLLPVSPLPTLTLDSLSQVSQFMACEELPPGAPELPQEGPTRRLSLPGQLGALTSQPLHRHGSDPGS
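U2OS cells were transduced with wild-type KCNH2 virus (2.03 x 10^8 / mL) for 4 h at room temperature, then cultured overnight at 37 C. Thallium flux was read with FluxOr dye. Rate constants were normalized to DMSO controls.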
GRP78 ERSR act = induces the endoplasmic reticulum stress response in human glioma cells | U87-MG GRP78 promoter luciferase reporter, 16 h | Potency, µM, inactives show top-dose activation, actives largely listed as activators | actives 0.02% (n = 420,000) | AID 602332; active = well fitted activation curve with a large enough effect; inconclusive = small, poorly fitted or top-dose-only effect; inactive = no such curve, though single readings can be large or run the other way; note: potency is the fitted concentration of half-maximal effect; series mostly up to about 76 µM; % of control where 0% means no effect; nearly all actives have a fitted effect of over 35% in size
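ERSR induction read as luciferase luminescence (Bright-Glo, 10 min at room temperature) in stably transfected human U87-MG glioma cells exposed to compounds for 16 h, using GRP78 as sensor.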
Akt phos inh = inhibitors of Akt phosphorylation; Neuro2A IGF-stimulated pAkt S473 HTRF, 20 min; hits give low values; activity change, % for hits at 50 µM; actives 0.32% (n = 360,000); AID 651550; in the data active = activity change below about -80%; inconclusive = mostly about -51% to -80%; note: % is set by controls: 0 for no effect and ±100 for the full control effect
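Single-point screen (50 µM final compound) in Neuro2A cells stimulated 20 min with 6 nM IGF at 37 deg C. After lysis, Ser473-phosphorylated Akt read by HTRF (ex 330 nm, em 615/665 nm) as the 665/615 ratio.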
gsp antagonist = gsp mutant antagonism. gsp-mutant cells, cAMP HTRF, 30 min. Potency, µM (titrated, usually from 76.9 µM), without a hit: top-dose activity change, negative = inhibition, usual class: inhibitors. actives 0.4% (n = 340,000). AID 624288; calls by dose curve; cell line not stated here;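 note: intracellular cAMP measured with PDE inhibitor Ro 20-1724 present during compound exposure; potency is the fitted concentration of half-maximal effect; % is set by controls: 0 for no effect and ±100 for the full control effect; nearly all actives have a fitted effect of over 65% in size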
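HTRF cAMP measurement after 30 min RT detection following 30 min, 37C compound treatment alongside […] (added as 300 uM solution) in G418-selected cells seeded at 2000/well and grown 16–24 h.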
* marks the source's active call; other numbers are inactive results; i = inactive; ? = inconclusive; · = not tested or not shown; [ ] = another dose, or the depositor's remark.

SMILES	gsp agonist	KCNH2 3.1 inh	KCNH2 WT inh	GRP78 ERSR act	Akt phos inh	gsp antagonist
COc1ccccc1/C=C/C(=O)NCc1cccnc1	-30.1%	-100.6*	3.8	-4.7%	i	5.7%
Clc1cccc(Cl)c1C1Nc2cccc3cccc(c23)N1	33.0%	-96.6*	-5.7	7.4%	i	-23.8%
CC1CN(Cc2cccn2-c2cccnc2)Cc2cc(Cl)ccc2O1 (stereo not given)	·	·	·	-3.8%	·	·
COc1cc(=O)n2c(c1C(=O)N(C)Cc1nonc1C)CCN(Cc1cc(C)ccc1C)CC2	·	·	·	-1.8%	·	·
ON(Cc1c(F)cccc1Cl)Cc1c(F)cccc1Cl	8.2%	-113.9*	0.7	-3.4%	i	10.6%
CCc1ccc(Nc2cc(C(=O)NCCCN3CCOCC3)c3ccccc3n2)cc1	12.2%	-74.4*	19.9	-3.1%	i	0.1%
O=C(CSc1nc2ccsc2c(=O)n1CC1CCC(C(=O)O)CC1)c1ccc(Cl)cc1 (stereo not given)	5.0%[15.4 µM]	-8.4	3.2	-3.8%	i	22.4µM*
CC(C)Cn1cnc2c1c(=O)n(CC(=O)Nc1ccc3c(c1)OCO3)c(=O)n2Cc1ccccc1	9.4%	2.8	-86.3*	-4.4%	i	-14.5%
Oc1cc(-c2nc3ccccc3s2)cc2c1OCCN(Cc1cccn1-c1ccc(Cl)cn1)C2	·	·	·	-3.2%	·	·
CC(C)CC(=O)N1C/C=C\C[C@@H](c2ccc(Cl)cc2)N(Cc2ccc(Cl)cc2)C(=O)[C@@H]1Cc1ccccc1	·	·	·	0.8%	·	·
O=C(CCC1COc2ccccc2O1)N1CCCC1 (stereo not given)	-9.6%	-5.4	-24.7	-1.2%	-100.3%*	4.5%
CCc1nc2cc(C(=O)N[C@H]3CCCCNC3=O)cc(NC(=O)c3ccccc3OC)c2n1C	·	·	·	-2.1%	·	·
COc1ccc(NC(=O)c2cc(OC)c(OC)c(OC)c2)cc1S(=O)(=O)N1CCCCC1	-5.6%[15.4 µM]	3.6	-18.7	-2.0%	i	0.1%
c1cncc(OC2CCN(Cc3ccc4c(c3)CN(Cc3ccc5c(c3)CCO5)CCO4)CC2)c1	·	·	·	-4.4%	·	·
c1ccc(Cn2nnc3c(N4CCOCC4)ncnc32)cc1	6.5%	7.6	0.2	-2.9%	i	9.6%
N#Cc1c(Cl)cccc1N1CCSCC1	·	·	·	-1.2%	i	·
O=C(Nc1ccc(Br)cc1)N1CCCCCCC1	-31.1%	0.7	3.2	5.6%	-110.4%*	4.4%
O=C(Nc1nnc(SCC(=O)N2CCCCC2)s1)c1ccc(F)cc1F	22.5%	11.2	-152.4*	-0.1%	i	-23.6%
CCC(=O)Nc1ccc(C(=O)CSc2nnc(-c3ccc(NS(=O)(=O)CC)cc3)o2)cc1OC	12.9%[15.4 µM]	8.0	-91.9*	-3.3%	i	0.9%
O=C(C1CC1)N1CCc2cc(Br)cc(S(=O)(=O)NC3CCCCC3)c21	11.3%	-4.1	-1.2	-3.3%	-118.7%*	-15.5%
CCCn1c2ccccc2c2cnn(CC(=O)NC3CCCCC3)c(=O)c21	-7.4%	8.1	-225.9*	-3.5%	i	6.9%
O=C(CN1C2CCC1CC(NC(=O)Nc1ccccc1)C2)NCc1ccco1 (stereo not given)	-33.7%	-3.4	0.6	1.4%	-107.5%*	9.4%
CC(=O)Nc1cc(O)c2nonc2c1O	·	·	·	-10.9%	·	·
Cc1cccc(-c2cccc(NC(=O)C3CCCN(C(=O)c4csc(C)n4)C3)c2)c1 (stereo not given)	?	-0.7	-7.9	8.3%	i	35.5µM*
Cc1cc(C)c(NC(=O)/C(=C/c2ccco2)c2ccccc2)c(C)c1	-7.8%	-14.8	12.4	-5.2%	i	39.8µM*
SMILES	gsp agonist	KCNH2 3.1 inh	KCNH2 WT inh	GRP78 ERSR act	Akt phos inh	gsp antagonist
COc1cc(OC)c(/C=C/c2cc3ccccc3c[n+]2C)c(OC)c1	·	·	·	-6.5%	·	·
C/C(=N\N=C1/SC(CC(=O)O)C(=O)N1c1ccccc1)c1ccc(C)cc1 (stereo not given)	-25.6%	-2.8	1.3	14.1%	i	25.1µM*
CCOC(=O)C1=C(C)N=C2SC(C)C(=O)N2C1c1ccc(OC(C)=O)c(OC)c1 (stereo not given)	-17.8%	-0.4	7.1	-10.1%	-103.9%*	11.4%
COc1ccccc1NCCC(=O)OCC(=O)NCc1ccco1	-3.0%	-6.4	1.5	-3.1%	-106.1%*	-1.6%
CCCC(=O)O[C@]1(C(=O)COC(=O)CC)[C@@H](C)C[C@H]2[C@@H]3CCC4=CC(=O)C=C[C@@]4(C)[C@@]3(F)[C@H](O)C[C@@]21C	·	·	·	-3.0%	·	·
O=C1C(=O)N(CCCn2ccnc2)C(c2ccc(Cl)cc2)/C1=C(\O)c1ccc2c(c1)OCCO2 (stereo not given)	?	20.6	4.3	-1.1%	i	11.3%
COc1ccccc1-c1cc(-c2ccccc2)nc(SC(C(N)=O)c2ccccc2)c1C#N (stereo not given)	?	-32.8	-5.8	0.2%	-90.6%*	10.1%
CCN1/C(=c2/s/c(=C3/C(=O)N(c4ccccc4)N=C3C)n(CC)c2=O)C=Cc2ccccc21	-3.1%[15.4 µM]	-14.2	-6.7	-3.3%	i	5.8%
CC(=O)NCC(=O)NCC1Cc2cc(C)cc(-c3ccccn3)c2O1 (stereo not given)	·	·	·	-1.3%	·	·
Clc1ccc(CN2C3=NCCCN3c3ccccc32)c(Cl)c1	-11.2%	-93.8*	-1.2	-8.5%	i	4.9%
O=C(CSc1nc2ccccc2c(=O)n1Cc1ccc(Cl)cc1)NCc1cccs1	24.1%	-82.0*	-5.6	-4.3%	i	-3.7%
N#C/C=C1/NC(=O)c2ccccc2S1	-1.1%	·	2.0	-4.6%	-109.7%*	-3.7%
Cc1ccc(C)c2c(C)ccnc12	·	·	·	-1.8%	·	·
Cc1cccc(NC(=O)c2ncn3c2C(=O)N(C)CC3)c1	?	-82.6*	3.2	1.7%	i	·
COc1cccc(-c2ccc3ncnc(NCc4cnc(C)cn4)c3c2)c1	·	·	·	1.4%	·	·
CCC1(C2CCN(C(=O)c3ccc4ccccc4c3)CC2)NC(=O)N(CCc2scnc2C)C1=O (stereo not given)	·	·	·	3.8%	·	·
COc1cccc(C2(CC(=O)N3CCCOc4c(cccc4OC)C3)CC(=O)N(C)C2=O)c1 (stereo not given)	·	·	·	0.2%	·	·
O=C(Nc1ccc([N+](=O)[O-])cc1)C(c1ccccc1)c1ccccc1	-10.7%	-78.8*	6.6	0.4%	i	·
N[C@@H](C(=O)N[C@H]1C(=O)N2C(C(=O)O)=C(Cl)CC[C@H]12)c1ccccc1	·	·	·	0.1%	·	·
